Assay results published in PubChem BioAssay (EPA / NIEHS).
Values joined by “and” are separate entries in the source; they are usually repeats but may differ in a detail not shown here. Equal entries are not always repeated. Records with an inconclusive call do not appear. Active and inactive are the calls of the source. Rule for the calls: active = hit-call score of the fitted dose curve at least 0.9, where 1 is the maximum; inconclusive = response in the unintended direction; inactive = score below 0.9.

What follows are molecules tested against human SRC Proto-Oncogene, Non-receptor Tyrosine Kinase (SRC), SRC (gene 6714) (UniProt P12931) (assay: NVS_ENZ_hSRC: NovaScreen (NVS) Enzymatic Assay for human SRC Proto-Oncogene, Non-receptor Tyrosine Kinase (SRC) (AID 2283223)).
Procedure: NVS_ENZ_hSRC is a biochemical, single-readout assay that uses extracted gene-proteins in a cell-free assay. Measurements were taken 1 hour after chemical dosing in a 384-well plate.NVS_ENZ_hSRC is one of one assay component(s) measured or calculated from the NVS_ENZ_hSRC assay. It is designed to make measurements of enzyme activity, a form of enzyme reporter, as detected with fluorescence intensity signals by Fluorescence and electrophoretic mobility shift technology.Data from the assay component NVS_ENZ_hSRC was analyzed into 1 assay endpoint. This assay endpoint, NVS_ENZ_hSRC, was analyzed in the positive analysis fitting direction relative to DMSO as the negative control and baseline of activity. Using a type of enzyme reporter, loss-of-signal activity can be used to understand changes in the enzymatic activity as they relate to the gene SRC. Furthermore, this assay endpoint can be referred to as a primary readout, because this assay has produced multiple assay endpoints where this one serves a enzymatic activity function. To generalize the intended target to other relatable targets, this assay endpoint is annotated to the kinase intended target family, where the subfamily is non-receptor tyrosine kinase.
(§1) Binding assays used specific radioligands (tritiated, iodinated) with non-radioactive competitive displacement ligands in agonist or antagonist protocols (as indicated) and various reference compounds and inhibitors to titrate specific binding to receptors and transporters. Most enzyme assays (CYPs, kinases, phosphatases, proteases, HDACs) used recombinant protein and specific substrates (fluorescence mostly, some colorimetric and radioactive) and inhibitors, followed by a biochemical separation of substrate and product. All assays for the biochemical HTS were initially run in duplicate at a single concentration (10 uM for CYP450 assays and 25 uM for all others). Assay-chemical combinations meeting a pre-defined threshold (e.g., 30% inhibition and other criteria defined below) were then run in singleton concentration-response format with maximum concentration of 20 uM for CYPs and 50 uM for all others. Each assay was run with positive and negative controls, and concurrent controls on every plate. The follow-up (secondary) screen tested active chemical-pairs in concentration series, as well as a few additional assays not tested in the primary screen, some selected negative inactives, and several cases re-run in the concentration series for confirmatory purposes.

SMILES	outcome	AC50
CC(C)[C@H](C(=O)O[C@H](C#N)c1cccc(Oc2ccccc2)c1)c1ccc(Cl)cc1	inactive	
CC[C@H](C)[C@H]1O[C@]2(C=C[C@@H]1C)C[C@@H]1C[C@@H](C/C=C(\C)[C@@H](O[C@H]3C[C@H](OC)[C@@H](O[C@H]4C[C@H](OC)[C@@H](NC)[C@H](C)O4)[C@H](C)O3)[C@@H](C)/C=C/C=C3\CO[C@@H]4[C@H](O)C(C)=C[C@@H](C(=O)O1)[C@]34O)O2		34 µM (active)
CC(C1CC1)C(O)(Cn1cncn1)c1ccc(Cl)cc1 (stereo not drawn)	inactive	
CCNc1nc(Cl)nc(NC(C)(C)C#N)n1	inactive	

Each molecule was assayed against human Tyrosine Protein Kinase Receptor Tie-2 (Tie2), TEK (gene 7010) (UniProt Q02763) (assay: NVS_ENZ_hTie2: NovaScreen (NVS) Enzymatic Assay for human Tyrosine Protein Kinase Receptor Tie-2 (Tie2) (AID 2283225)).
Procedure, shortened: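 Recombinant human Tie2 kinase activity was read cell-free by fluorescence with electrophoretic mobility shift, 1 hour after dosing. The screen used 25 uM in duplicate, then concentration-response up to 50 uM. Signal loss was scored against DMSO.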

human Tyrosine Protein Kinase Receptor Tie-2 (Tie2), TEK (gene 7010), sequence (Q02763 whole entry, looked up): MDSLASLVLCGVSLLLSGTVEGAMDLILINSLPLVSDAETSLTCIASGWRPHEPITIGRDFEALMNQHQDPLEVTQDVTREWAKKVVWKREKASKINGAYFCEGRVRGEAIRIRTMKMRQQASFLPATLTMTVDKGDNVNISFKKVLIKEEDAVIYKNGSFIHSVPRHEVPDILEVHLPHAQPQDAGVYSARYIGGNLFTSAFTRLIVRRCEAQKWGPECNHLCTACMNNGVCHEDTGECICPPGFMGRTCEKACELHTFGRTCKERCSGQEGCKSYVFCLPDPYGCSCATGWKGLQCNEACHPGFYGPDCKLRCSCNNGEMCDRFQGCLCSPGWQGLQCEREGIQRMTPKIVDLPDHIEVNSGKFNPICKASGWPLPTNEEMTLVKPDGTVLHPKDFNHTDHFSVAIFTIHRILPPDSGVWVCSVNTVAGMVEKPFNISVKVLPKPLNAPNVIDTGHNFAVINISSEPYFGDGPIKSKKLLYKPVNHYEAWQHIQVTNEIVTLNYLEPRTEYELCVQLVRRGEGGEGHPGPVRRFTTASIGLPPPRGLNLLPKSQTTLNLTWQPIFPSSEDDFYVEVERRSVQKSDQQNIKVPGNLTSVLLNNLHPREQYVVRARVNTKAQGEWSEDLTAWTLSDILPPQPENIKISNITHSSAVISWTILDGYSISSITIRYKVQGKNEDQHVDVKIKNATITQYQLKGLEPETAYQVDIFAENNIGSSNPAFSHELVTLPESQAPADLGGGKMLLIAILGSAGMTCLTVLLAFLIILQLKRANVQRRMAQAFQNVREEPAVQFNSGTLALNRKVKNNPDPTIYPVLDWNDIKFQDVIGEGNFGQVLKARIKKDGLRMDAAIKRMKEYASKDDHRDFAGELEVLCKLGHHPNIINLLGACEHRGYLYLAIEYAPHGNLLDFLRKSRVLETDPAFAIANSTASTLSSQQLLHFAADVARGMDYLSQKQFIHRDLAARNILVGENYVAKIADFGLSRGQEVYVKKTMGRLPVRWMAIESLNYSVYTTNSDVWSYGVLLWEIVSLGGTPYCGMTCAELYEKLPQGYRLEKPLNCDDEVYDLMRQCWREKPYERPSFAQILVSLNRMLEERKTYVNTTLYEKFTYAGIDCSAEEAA

SMILES	AC50	outcome
CN(C)[C@@H]1C(=O)C(C(N)=O)=C(O)[C@@]2(O)C(=O)C3=C(O)c4c(O)cccc4[C@@](C)(O)[C@H]3[C@H](O)[C@@H]12	7.51 µM (active) and 13.4 µM (active) and 8.19 µM (active)	
CCCCOC(=O)c1ccccc1C(=O)O		inactive
CC[C@H](C)[C@H]1O[C@]2(C=C[C@@H]1C)C[C@@H]1C[C@@H](C/C=C(\C)[C@@H](O[C@H]3C[C@H](OC)[C@@H](O[C@H]4C[C@H](OC)[C@@H](NC)[C@H](C)O4)[C@H](C)O3)[C@@H](C)/C=C/C=C3\CO[C@@H]4[C@H](O)C(C)=C[C@@H](C(=O)O1)[C@]34O)O2		inactive
O=[N+]([O-])c1cc(C(F)(F)F)c(Cl)c([N+](=O)[O-])c1Nc1ncc(C(F)(F)F)cc1Cl		inactive
C=C(C)[C@H]1Cc2c(ccc3c2O[C@@H]2COc4cc(OC)c(OC)cc4[C@@H]2C3=O)O1		inactive
S=C1NCCN1		inactive

The molecules below were run against human Vascular Endothelial Growth Factor Receptor 3 (VEGFR3), FLT4 (gene 2324) (UniProt P35916) (assay: NVS_ENZ_hVEGFR3: NovaScreen (NVS) Enzymatic Assay for human Vascular Endothelial Growth Factor Receptor 3 (VEGFR3) (AID 2283229)).
Procedure, shortened: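 Cell-free recombinant VEGFR3 kinase reaction with fluorescent substrate, read 1 h after dosing by electrophoretic mobility shift separation of substrate and product. Single-concentration duplicate screen at 25 uM, then concentration-response up to 50 uM; loss of activity versus DMSO.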

SMILES	outcome	AC50
CCCOc1nn(C(=O)NS(=O)(=O)c2ccccc2C(=O)OC)c(=O)n1C	inactive	
CN(C)[C@@H]1C(=O)C(C(N)=O)=C(O)[C@@]2(O)C(=O)C3=C(O)c4c(O)cccc4[C@@](C)(O)[C@H]3[C@H](O)[C@@H]12		6.44 µM (active) and 3.42 µM (active) and 969 nM (active)
CCC(=NOC/C=C/Cl)C1=C(O)CC(C2CCOCC2)CC1=O (stereo not drawn)	inactive	

These molecules were tested against sheep Cyclooxygenase-2 (Cox2), PTGS2 (gene 443460) (UniProt P79208) (assay: NVS_ENZ_oCOX2: NovaScreen (NVS) Enzymatic Assay for sheep Cyclooxygenase-2 (Cox2) (AID 2283231)).
Procedure, shortened: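 Enzyme extracted from ovine placenta tested cell-free; activity read colorimetrically by absorbance 0.66 hour after dosing. Primary screen in duplicate at 25 uM; hits rerun as concentration series to 50 uM, loss of signal versus DMSO baseline.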

sheep Cyclooxygenase-2 (Cox2), PTGS2 (gene 443460), sequence (P79208 whole entry, looked up): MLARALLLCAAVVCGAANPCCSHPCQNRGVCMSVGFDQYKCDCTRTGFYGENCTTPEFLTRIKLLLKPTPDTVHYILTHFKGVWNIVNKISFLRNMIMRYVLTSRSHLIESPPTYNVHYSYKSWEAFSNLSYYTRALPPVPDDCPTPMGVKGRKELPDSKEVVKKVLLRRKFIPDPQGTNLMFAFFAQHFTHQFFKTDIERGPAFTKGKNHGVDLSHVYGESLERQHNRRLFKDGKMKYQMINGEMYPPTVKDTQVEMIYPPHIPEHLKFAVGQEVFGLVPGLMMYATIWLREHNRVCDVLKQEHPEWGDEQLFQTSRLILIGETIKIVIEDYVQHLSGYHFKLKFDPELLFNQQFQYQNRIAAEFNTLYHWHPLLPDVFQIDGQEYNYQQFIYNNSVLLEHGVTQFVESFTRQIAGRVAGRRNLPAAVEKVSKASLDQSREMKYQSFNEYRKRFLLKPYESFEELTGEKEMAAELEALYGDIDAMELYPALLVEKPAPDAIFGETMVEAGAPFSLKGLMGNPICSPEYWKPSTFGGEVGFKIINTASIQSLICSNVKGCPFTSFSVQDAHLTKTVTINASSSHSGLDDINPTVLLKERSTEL

SMILES	AC50
CN(C)[C@@H]1C(=O)C(C(N)=O)=C(O)[C@@]2(O)C(=O)C3=C(O)c4c(O)cccc4[C@@](C)(O)[C@H]3[C@H](O)[C@@H]12	1.89 µM (active)
CC[C@H](C)[C@H]1O[C@]2(C=C[C@@H]1C)C[C@@H]1C[C@@H](C/C=C(\C)[C@@H](O[C@H]3C[C@H](OC)[C@@H](O[C@H]4C[C@H](OC)[C@@H](NC)[C@H](C)O4)[C@H](C)O3)[C@@H](C)/C=C/C=C3\CO[C@@H]4[C@H](O)C(C)=C[C@@H](C(=O)O1)[C@]34O)O2	0.0396 µM (active)
FC(F)C(F)(F)OCC(Cn1cncn1)c1ccc(Cl)cc1Cl (stereo not drawn)	0.67 µM (active)

Each molecule was assayed against rat Adenylate Cyclase, Forskolin Stimulated, Adcy5 (gene 64532) (UniProt Q04400) (assay: NVS_ENZ_rACFSKBinding: NovaScreen (NVS) Enzymatic Assay for rat Adenylate Cyclase, Forskolin Stimulated (AID 2283232)).
Procedure, shortened: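 Rat forebrain membrane preparation, cell-free, read 1 h after dosing by filter-based scintillation counting. Primary screen in duplicate at 25 uM; actives (e.g. ≥30% inhibition) rerun in concentration-response up to 50 uM; fit versus DMSO.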

rat Adenylate Cyclase, Forskolin Stimulated, Adcy5 (gene 64532), sequence (Q04400 whole entry, looked up): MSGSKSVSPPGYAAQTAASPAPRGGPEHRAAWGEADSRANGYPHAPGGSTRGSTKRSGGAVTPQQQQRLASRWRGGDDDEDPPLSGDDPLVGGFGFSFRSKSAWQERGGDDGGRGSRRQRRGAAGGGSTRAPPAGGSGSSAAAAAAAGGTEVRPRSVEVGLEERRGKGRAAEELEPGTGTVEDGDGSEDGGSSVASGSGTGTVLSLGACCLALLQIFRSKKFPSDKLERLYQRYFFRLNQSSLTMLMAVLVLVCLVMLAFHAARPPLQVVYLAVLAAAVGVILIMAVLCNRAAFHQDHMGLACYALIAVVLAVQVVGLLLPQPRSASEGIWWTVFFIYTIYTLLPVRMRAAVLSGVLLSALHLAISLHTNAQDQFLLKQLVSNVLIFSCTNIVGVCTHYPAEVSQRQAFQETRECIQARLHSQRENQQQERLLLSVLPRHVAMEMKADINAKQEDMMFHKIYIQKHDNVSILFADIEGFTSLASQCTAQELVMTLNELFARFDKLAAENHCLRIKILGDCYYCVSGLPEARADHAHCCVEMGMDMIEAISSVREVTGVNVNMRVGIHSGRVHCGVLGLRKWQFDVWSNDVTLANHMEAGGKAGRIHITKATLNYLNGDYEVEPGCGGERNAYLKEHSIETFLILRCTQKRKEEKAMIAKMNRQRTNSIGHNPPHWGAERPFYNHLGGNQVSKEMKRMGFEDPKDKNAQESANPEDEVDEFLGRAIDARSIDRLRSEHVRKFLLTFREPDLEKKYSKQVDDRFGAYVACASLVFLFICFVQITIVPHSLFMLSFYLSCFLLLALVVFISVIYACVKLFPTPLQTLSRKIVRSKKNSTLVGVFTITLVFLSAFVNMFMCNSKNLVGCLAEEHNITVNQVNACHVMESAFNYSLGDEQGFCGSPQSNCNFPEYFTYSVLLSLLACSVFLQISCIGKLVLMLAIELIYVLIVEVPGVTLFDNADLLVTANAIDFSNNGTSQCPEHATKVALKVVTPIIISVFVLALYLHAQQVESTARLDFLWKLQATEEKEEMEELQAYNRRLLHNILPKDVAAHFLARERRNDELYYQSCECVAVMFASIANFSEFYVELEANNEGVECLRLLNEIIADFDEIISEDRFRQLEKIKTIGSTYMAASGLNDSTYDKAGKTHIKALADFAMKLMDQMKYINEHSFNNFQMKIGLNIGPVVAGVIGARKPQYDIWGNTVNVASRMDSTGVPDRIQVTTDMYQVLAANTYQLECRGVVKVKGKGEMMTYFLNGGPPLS

SMILES	AC50	outcome
N#CSCSC#N	25 µM (active)	
COP(=O)(OC)OC(Br)C(Cl)(Cl)Br (stereo not drawn)	14.6 µM (active)	
Cc1ccn2nc(S(=O)(=O)Nc3c(F)cccc3F)nc2n1		inactive
S=C1NCCN1		inactive
CCOP(=S)(OCC)OC(Cl)C(Cl)(Cl)Cl (stereo not drawn)		inactive

What follows are molecules tested against rat Constitutive Nitric Oxide Synthase (CNOS), Nos1 (gene 24598) (UniProt P29476) (assay: NVS_ENZ_rCNOS: NovaScreen (NVS) Enzymatic Assay for rat Constitutive Nitric Oxide Synthase (CNOS) (AID 2283236)).
Procedure, shortened: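 Enzyme activity in rat brain membrane preparation, read 1 h after dosing by filter-based radiometric scintillation counting. Primary screen in duplicate at 25 uM; actives (e.g., ≥30% inhibition) then run in concentration-response up to 50 uM.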

rat Constitutive Nitric Oxide Synthase (CNOS), Nos1 (gene 24598), sequence (P29476 whole entry, looked up): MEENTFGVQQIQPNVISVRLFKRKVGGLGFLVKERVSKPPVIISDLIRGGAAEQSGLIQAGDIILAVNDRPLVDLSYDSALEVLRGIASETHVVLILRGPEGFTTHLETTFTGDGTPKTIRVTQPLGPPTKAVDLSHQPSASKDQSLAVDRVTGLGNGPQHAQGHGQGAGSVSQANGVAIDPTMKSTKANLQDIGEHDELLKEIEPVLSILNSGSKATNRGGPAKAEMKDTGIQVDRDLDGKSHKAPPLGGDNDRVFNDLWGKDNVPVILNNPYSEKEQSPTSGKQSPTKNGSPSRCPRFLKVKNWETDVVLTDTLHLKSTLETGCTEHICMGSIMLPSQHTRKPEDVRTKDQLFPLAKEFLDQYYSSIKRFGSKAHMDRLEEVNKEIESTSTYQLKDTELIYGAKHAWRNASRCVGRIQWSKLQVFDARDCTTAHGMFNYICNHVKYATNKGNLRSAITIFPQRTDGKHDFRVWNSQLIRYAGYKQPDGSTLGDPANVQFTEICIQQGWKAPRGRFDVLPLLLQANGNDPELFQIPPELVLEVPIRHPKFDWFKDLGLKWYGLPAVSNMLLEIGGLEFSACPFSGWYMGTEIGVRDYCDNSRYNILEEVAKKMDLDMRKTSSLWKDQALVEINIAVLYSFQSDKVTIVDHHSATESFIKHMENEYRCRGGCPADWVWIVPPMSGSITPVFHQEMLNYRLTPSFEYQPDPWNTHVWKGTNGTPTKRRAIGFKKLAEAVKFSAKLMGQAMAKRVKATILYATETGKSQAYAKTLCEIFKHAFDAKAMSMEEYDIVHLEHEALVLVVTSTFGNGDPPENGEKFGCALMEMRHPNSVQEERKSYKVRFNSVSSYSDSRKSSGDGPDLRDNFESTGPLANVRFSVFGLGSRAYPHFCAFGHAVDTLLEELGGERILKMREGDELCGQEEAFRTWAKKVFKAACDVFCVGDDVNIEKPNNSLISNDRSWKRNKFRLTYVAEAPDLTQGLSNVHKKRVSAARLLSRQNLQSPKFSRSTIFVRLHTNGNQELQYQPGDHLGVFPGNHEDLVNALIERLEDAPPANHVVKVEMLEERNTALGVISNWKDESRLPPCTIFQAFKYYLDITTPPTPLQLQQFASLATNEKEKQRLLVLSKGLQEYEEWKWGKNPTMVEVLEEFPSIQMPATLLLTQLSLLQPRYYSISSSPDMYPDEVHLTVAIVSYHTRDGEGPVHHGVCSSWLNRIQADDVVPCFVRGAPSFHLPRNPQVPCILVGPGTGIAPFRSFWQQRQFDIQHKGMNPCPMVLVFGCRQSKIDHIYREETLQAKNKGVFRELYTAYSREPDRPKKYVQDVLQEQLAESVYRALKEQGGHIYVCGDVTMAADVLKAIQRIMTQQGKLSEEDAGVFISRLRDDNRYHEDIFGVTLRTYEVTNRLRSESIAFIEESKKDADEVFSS

SMILES	AC50	outcome
CN(C)[C@@H]1C(=O)C(C(N)=O)=C(O)[C@@]2(O)C(=O)C3=C(O)c4c(O)cccc4[C@@](C)(O)[C@H]3[C@H](O)[C@@H]12	5.33 µM (active)	
CCCCSP(=O)(SCCCC)SCCCC	6.6 µM (active)	
CCCCN(CC)c1c([N+](=O)[O-])cc(C(F)(F)F)cc1[N+](=O)[O-]		inactive
CC(C)[C@H](C(=O)O[C@H](C#N)c1cccc(Oc2ccccc2)c1)c1ccc(Cl)cc1		inactive
COP(=O)(NC(C)=O)SC (stereo not drawn)		inactive
Nc1c(Cl)cc([N+](=O)[O-])cc1Cl		inactive

What follows are molecules tested on rat Monoamine Oxidase, MAO-A, Peripheral (MAOAP), gene 29253 (assay: NVS_ENZ_rMAOAP: NovaScreen (NVS) Enzymatic Assay for rat Monoamine Oxidase, MAO-A, Peripheral (MAOAP) (AID 2283237)).
Procedure: (§2) NVS_ENZ_rMAOAP is a biochemical, single-readout assay that uses extracted gene-proteins from Rat liver mitochondrial membranes in a tissue-based cell-free assay. Measurements were taken 1.17 hours after chemical dosing in a 96-well plate.NVS_ENZ_rMAOAP is one of one assay component(s) measured or calculated from the NVS_ENZ_rMAOAP assay. It is designed to make measurements of enzyme activity, a form of enzyme reporter, as detected with scintillation counting signals by Lysate-based radiodetection technology.Data from the assay component NVS_ENZ_rMAOAP was analyzed into 1 assay endpoint. This assay endpoint, NVS_ENZ_rMAOAP, was analyzed in the positive analysis fitting direction relative to DMSO as the negative control and baseline of activity. Using a type of enzyme reporter, loss-of-signal activity can be used to understand changes in the enzymatic activity as they relate to the gene Maoa. Furthermore, this assay endpoint can be referred to as a primary readout, because this assay has produced multiple assay endpoints where this one serves a enzymatic activity function. To generalize the intended target to other relatable targets, this assay endpoint is annotated to the oxidoreductase intended target family, where the subfamily is monoamine oxidase.
as §1, with “Assay-chemical combinations meeting a pre-defined threshold (e.g., 30% inhibition and other criteria defined below) were then run in singleton concentration-response format with maximum concentration of 20 uM for CYPs and 50 uM for all others.” left out

SMILES	AC50	outcome
C[Si](Cn1cncn1)(c1ccc(F)cc1)c1ccc(F)cc1	25 µM (active)	
CN(C)C(=O)Nc1cccc(C(F)(F)F)c1	25 µM (active)	
CC[C@H](C)[C@H]1O[C@]2(C=C[C@@H]1C)C[C@@H]1C[C@@H](C/C=C(\C)[C@@H](O[C@H]3C[C@H](OC)[C@@H](O[C@H]4C[C@H](OC)[C@@H](NC)[C@H](C)O4)[C@H](C)O3)[C@@H](C)/C=C/C=C3\CO[C@@H]4[C@H](O)C(C)=C[C@@H](C(=O)O1)[C@]34O)O2		inactive
CCC(=O)Nc1ccc(Cl)c(Cl)c1	6.9 µM (active)	
Nc1c(Cl)cc([N+](=O)[O-])cc1Cl	18 µM (active)	

The molecules below were run against rat Monoamine Oxidase, MAO-B, Central (MAOBC), Maob (gene 25750) (UniProt P19643) (assay: NVS_ENZ_rMAOBC: NovaScreen (NVS) Enzymatic Assay for rat Monoamine Oxidase, MAO-B, Central (MAOBC) (AID 2283238)).
Procedure: as §2, with “NVS_ENZ_rMAOBC” for “NVS_ENZ_rMAOAP”, “brain” for “liver mitochondrial membranes”, “plate.NVS_ENZ_rMAOBC” for “plate.NVS_ENZ_rMAOAP”, “NVS_ENZ_rMAOBC,” for “NVS_ENZ_rMAOAP,”, “Maob.” for “Maoa.”
as §1

rat Monoamine Oxidase, MAO-B, Central (MAOBC), Maob (gene 25750), sequence (P19643 whole entry, looked up): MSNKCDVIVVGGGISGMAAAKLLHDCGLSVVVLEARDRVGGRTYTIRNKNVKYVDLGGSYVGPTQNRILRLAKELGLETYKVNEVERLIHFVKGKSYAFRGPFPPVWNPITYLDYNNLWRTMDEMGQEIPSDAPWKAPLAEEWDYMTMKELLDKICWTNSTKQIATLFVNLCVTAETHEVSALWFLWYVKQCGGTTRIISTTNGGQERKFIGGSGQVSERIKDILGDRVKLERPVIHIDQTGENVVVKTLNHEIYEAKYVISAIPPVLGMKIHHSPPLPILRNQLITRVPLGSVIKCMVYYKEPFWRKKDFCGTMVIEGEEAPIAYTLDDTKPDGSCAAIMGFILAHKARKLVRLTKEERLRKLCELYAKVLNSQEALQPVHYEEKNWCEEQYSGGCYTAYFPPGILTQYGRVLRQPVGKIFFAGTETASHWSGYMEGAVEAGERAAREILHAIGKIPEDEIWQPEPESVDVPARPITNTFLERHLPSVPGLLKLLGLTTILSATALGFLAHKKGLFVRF

SMILES	outcome	AC50
CSC1=N[C@@](C)(c2ccccc2)C(=O)N1Nc1ccccc1	inactive	
CSc1nnc(C(C)(C)C)c(=O)n1N		16.8 µM (active)
COP(=O)(OC)OC(Br)C(Cl)(Cl)Br (stereo not drawn)	inactive	
CC[C@H](C)[C@H]1O[C@]2(C=C[C@@H]1C)C[C@@H]1C[C@@H](C/C=C(\C)[C@@H](O[C@H]3C[C@H](OC)[C@@H](O[C@H]4C[C@H](OC)[C@@H](NC)[C@H](C)O4)[C@H](C)O3)[C@@H](C)/C=C/C=C3\CO[C@@H]4[C@H](O)C(C)=C[C@@H](C(=O)O1)[C@]34O)O2	inactive	
CCC(=O)Nc1ccc(Cl)c(Cl)c1		13 µM (active)
Nc1c(Cl)cc([N+](=O)[O-])cc1Cl		15.3 µM (active)
